These results are taken from ChEMBL document CHEMBL1961873, “Compounds: GSK PKIS; Assays: Nanosyn kinase panel” (2012).

Assay [1] concerns the target Serine/threonine-protein kinase MRCK alpha (Homo sapiens) (UniProt Q5VT25). The settings on record: at 0.1 µM.
Assay [2] shares this target. The settings on record: at 1 µM.
Assay [3] deals with Serine/threonine-protein kinase MRCK beta (Homo sapiens) (UniProt Q9Y5S2). The following applies: at 0.1 µM.
Assay [4] shares this target. The following applies: at 1 µM.
In assay [5] the target is Ribosomal protein S6 kinase alpha-5 (Homo sapiens) (UniProt O75582). The following applies: at 0.1 µM.
Ribosomal protein S6 kinase alpha-5 (Homo sapiens), sequence (O75582 whole entry, looked up): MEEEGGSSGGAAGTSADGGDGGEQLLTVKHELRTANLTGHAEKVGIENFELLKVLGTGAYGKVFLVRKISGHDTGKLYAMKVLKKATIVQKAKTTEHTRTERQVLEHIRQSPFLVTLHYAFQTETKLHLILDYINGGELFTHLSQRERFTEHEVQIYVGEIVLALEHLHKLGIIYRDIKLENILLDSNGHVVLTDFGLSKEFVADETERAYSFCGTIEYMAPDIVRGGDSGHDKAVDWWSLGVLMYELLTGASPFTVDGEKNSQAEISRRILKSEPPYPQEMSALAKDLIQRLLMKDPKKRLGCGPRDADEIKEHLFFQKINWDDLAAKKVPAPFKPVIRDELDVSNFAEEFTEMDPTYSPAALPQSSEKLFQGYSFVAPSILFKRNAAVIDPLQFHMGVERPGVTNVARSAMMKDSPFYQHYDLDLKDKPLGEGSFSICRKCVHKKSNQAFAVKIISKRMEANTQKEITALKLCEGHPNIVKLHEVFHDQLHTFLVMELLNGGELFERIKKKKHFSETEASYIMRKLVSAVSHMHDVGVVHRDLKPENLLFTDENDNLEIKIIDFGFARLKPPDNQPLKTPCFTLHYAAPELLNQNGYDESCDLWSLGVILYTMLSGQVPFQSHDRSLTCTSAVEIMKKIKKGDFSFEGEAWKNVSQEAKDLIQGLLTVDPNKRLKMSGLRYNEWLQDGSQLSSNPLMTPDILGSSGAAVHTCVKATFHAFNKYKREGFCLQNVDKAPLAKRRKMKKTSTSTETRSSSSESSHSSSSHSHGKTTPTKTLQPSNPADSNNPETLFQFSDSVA
The target is the same in assay [6]. The settings on record: at 1 µM.
Assay [7] has as its target Ribosomal protein S6 kinase alpha-4 (Homo sapiens) (UniProt O75676). The settings on record: at 0.1 µM.
Assay [8] shares this target. The settings on record: at 1 µM.
Assay [9] addresses Ribosomal protein S6 kinase beta-1 (Homo sapiens) (UniProt P23443). The settings on record: at 0.1 µM.
The target is the same in assay [10]. The settings on record: at 1 µM.
Assay [11] has as its target T1, 3-phosphoinositide-dependent protein kinase 1 (Homo sapiens) (UniProt O15530).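 Also: values are mean inhibition of PDK1.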
T1 sequence (whole entry): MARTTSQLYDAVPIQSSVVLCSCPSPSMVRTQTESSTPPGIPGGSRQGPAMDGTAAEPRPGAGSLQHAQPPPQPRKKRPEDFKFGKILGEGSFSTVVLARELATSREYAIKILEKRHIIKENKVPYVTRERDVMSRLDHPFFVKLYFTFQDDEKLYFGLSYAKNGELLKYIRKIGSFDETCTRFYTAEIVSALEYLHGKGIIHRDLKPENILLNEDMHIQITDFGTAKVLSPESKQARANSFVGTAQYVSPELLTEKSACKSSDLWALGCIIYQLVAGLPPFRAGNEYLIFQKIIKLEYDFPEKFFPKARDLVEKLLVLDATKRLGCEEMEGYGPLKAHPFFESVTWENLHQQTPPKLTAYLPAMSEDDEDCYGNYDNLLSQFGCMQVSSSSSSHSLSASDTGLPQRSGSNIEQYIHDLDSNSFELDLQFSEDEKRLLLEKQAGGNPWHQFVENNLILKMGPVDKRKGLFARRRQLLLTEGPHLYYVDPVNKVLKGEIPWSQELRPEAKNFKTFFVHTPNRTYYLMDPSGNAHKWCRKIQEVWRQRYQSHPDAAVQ
The settings on record: at 0.1 µM.

In assay [12] the target is cAMP-dependent protein kinase catalytic subunit alpha (Homo sapiens) (UniProt P17612). The following applies: at 0.1 µM.
For assay [13] the target is unchanged. The settings on record: at 1 µM.
The target in assay [14] is Protein kinase C alpha type (Homo sapiens) (UniProt P17252). The settings on record: at 0.1 µM.
Assay [15] has the same target. The settings on record: at 1 µM.
Assay [16] addresses Protein kinase C beta type (Homo sapiens) (UniProt P05771). The following applies: at 0.1 µM.
The target is the same in assay [17]. The following applies: at 1 µM.
In assay [18] the target is Protein kinase C eta type (Homo sapiens) (UniProt P24723). The settings on record: at 0.1 µM.
For assay [19] the target is unchanged. The following applies: at 1 µM.
Assay [20] addresses Protein kinase C gamma type (Homo sapiens) (UniProt P05129). The following applies: at 0.1 µM.

Ribosomal protein S6 kinase beta-1 (Homo sapiens), sequence (P23443 whole entry, looked up): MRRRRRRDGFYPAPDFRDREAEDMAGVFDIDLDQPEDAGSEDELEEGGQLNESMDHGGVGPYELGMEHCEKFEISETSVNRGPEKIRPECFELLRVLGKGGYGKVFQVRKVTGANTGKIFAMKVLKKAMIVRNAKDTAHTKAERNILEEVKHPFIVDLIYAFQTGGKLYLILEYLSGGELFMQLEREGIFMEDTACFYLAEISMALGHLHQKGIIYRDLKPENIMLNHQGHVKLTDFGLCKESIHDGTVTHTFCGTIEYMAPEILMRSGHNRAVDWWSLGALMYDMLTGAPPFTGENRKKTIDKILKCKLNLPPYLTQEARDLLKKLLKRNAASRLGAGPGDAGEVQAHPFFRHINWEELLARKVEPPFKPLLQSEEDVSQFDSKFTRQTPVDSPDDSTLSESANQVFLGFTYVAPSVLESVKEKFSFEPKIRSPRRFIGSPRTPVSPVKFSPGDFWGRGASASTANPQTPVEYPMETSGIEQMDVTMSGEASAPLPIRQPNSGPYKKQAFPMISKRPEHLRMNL
Ribosomal protein S6 kinase alpha-4 (Homo sapiens), sequence (O75676 whole entry, looked up): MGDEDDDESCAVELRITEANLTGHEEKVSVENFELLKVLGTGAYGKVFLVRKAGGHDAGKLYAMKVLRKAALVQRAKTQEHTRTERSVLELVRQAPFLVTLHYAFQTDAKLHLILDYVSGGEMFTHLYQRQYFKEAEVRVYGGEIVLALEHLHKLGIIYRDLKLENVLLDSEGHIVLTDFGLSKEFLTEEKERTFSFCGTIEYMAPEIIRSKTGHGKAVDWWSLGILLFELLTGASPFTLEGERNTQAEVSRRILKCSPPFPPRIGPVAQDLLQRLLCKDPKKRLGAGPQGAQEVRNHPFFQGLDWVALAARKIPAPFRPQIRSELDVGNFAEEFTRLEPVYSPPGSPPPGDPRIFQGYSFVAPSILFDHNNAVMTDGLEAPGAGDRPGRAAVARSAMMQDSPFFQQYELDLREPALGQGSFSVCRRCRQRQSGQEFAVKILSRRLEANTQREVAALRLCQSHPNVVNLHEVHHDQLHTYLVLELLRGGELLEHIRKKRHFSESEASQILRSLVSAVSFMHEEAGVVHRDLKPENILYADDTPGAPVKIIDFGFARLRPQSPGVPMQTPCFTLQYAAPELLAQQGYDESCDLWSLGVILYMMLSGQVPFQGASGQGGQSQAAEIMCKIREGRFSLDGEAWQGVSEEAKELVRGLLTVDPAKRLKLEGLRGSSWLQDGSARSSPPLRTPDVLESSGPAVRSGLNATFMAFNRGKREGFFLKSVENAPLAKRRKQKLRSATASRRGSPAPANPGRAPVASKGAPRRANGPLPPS
Serine/threonine-protein kinase MRCK alpha (Homo sapiens), sequence (Q5VT25 whole entry): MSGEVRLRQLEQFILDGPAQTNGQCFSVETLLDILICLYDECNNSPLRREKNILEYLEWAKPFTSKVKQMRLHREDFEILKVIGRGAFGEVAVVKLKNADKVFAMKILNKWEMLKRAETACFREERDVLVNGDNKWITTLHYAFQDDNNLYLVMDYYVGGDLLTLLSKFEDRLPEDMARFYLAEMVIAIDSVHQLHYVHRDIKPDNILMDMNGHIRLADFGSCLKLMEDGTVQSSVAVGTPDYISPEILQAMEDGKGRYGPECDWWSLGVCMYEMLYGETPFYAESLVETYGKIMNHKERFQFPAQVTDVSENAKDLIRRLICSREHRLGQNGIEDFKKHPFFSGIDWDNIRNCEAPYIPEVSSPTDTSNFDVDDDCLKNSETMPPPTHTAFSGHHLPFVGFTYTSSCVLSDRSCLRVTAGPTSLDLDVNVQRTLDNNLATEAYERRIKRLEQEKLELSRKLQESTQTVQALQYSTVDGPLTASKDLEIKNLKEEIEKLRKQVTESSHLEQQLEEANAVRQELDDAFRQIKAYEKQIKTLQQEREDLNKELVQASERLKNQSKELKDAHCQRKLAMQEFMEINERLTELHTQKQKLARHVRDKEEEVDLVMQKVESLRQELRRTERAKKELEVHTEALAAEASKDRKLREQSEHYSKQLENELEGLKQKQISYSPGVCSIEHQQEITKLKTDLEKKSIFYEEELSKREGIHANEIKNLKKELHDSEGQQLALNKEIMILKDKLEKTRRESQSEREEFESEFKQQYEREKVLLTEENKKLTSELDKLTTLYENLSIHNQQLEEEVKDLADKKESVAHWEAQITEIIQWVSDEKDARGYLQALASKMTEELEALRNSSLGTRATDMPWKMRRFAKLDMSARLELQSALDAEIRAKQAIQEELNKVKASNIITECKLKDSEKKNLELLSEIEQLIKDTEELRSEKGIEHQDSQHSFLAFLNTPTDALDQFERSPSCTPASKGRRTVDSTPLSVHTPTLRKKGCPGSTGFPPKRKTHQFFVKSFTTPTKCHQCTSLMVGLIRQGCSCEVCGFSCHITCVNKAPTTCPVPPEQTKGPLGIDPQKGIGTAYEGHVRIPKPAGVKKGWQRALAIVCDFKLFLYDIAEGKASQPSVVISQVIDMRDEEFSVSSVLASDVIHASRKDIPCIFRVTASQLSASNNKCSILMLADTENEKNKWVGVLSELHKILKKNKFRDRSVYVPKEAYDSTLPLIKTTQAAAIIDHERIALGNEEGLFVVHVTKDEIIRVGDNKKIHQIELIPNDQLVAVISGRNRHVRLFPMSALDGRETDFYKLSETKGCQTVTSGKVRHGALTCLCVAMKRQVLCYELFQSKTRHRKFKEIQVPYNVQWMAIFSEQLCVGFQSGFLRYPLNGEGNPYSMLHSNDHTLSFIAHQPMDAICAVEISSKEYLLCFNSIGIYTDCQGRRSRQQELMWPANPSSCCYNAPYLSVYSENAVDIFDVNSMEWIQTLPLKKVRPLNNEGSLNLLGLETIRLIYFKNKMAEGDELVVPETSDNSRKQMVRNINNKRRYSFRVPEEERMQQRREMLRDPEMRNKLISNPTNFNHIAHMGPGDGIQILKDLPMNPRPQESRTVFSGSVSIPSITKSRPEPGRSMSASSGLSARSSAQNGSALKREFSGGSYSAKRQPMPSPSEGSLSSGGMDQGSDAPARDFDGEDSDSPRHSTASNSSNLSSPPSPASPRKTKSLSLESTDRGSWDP

As to `COc1cccc(-c2c[nH]c3c(N/N=C/c4ccncc4)ncnc23)c1`, the inhibition (in general, the relative decrease from the control value, in per cent) in [1] came out at 0.71%; in [2], 6.35%; in assay [3] it was 0.92%; in assay [4] it was 5.25%; in [5], 8.98%; in assay [6], 9.82%. Also, the inhibition in assay [7] came out at 2.85%; in assay [8] it was 4.13%; in assay [9] it was 2.85%; in assay [10], 8.54%; in [11], 6.08%; in assay [12] it was 1.57%. In addition, the inhibition in assay [13] was 3.93%; in assay [14], 0.02%; in [15] it was 4.24%; in [16] it was 2.33%; in assay [17], 4.29%; in [18], 2.72%. Also, the inhibition in assay [19] was 1.53%; in assay [20] it was 2.27%.
`COc1ccc2[nH]c3c4[nH]c5ccc(OC)cc5c4c4c(c3c2c1)C(=O)NC4=O`: the inhibition in assay [1] was 0.84%; in assay [2], 11.8%; in assay [3], -0.86%; in assay [4] it was 2.96%; in [5] it was 18.7%; in assay [6], 48.4%. The inhibition was determined as 11.8% in assay [7]; 45.3% in assay [8]; 45.6% in assay [9]; 83.6% in assay [10]; 29.8% in assay [11]; 4.03% in assay [12]. In addition, the inhibition was found to be 17.2% in assay [13]; 4.27% in [14]; 28.7% in [15]; 1.55% in [16]; 8.91% in assay [17]; 3.82% in assay [18]. Besides, the inhibition came to 19.5% in assay [19] and 4.07% in [20].
For the molecule `N#Cc1c(NC(=O)CN2CCOCC2)sc2c1CCCC2`, the inhibition in assay [1] came out at 0.22%; in [2], 2.63%; in assay [3], 0.43%; in [4], 0.37%; in assay [5] it was 3.16%; in assay [6], 3.12%. Also, the inhibition in assay [7] turned out to be 2.5%; in assay [8] it was 2%; in [9] it was 2.57%; in assay [10] it was 1.13%; in assay [11], 2.07%; in assay [12] it was 2.3%. For the same molecule, the inhibition is 1.82% in assay [13]; 2.23% in [14]; 5.72% in assay [15]; 0.89% in [16]; 2.05% in assay [17]; 5.18% in assay [18]. Besides, the inhibition in [19] stood at 3.17%; in assay [20], 3.77%.
In the case of `COc1cc2c(cc1Nc1nc(Nc3ccsc3C(N)=O)c3cc[nH]c3n1)N(C(=O)CN(C)C)CCC2(C)C`, the inhibition in assay [1] came to 2.48%; in [2] it was 6.74%; in [3], 4.54%; in [4] it was 14.9%; in assay [5], 4.6%; in assay [6], 8.3%. In addition, the inhibition was 5.18% in [7]; 13.8% in [8]; 2.7% in [9]; 4.93% in assay [10]; 2.56% in assay [11]; 2.98% in assay [12]. Also, the inhibition in assay [13] turned out to be 8.67%; in assay [14] it was 4.21%; in assay [15], 34.3%; in assay [16], 2.16%; in [17], 3.73%; in assay [18], 6.04%. Besides, the figures for the inhibition in [19] and in assay [20] were 9.1% and 8.05%, respectively.
In the case of `Fc1ccc(-c2nn3ccccc3c2-c2ccncc2)cc1`, the inhibition worked out at 1.08% in [1]; 3.93% in assay [2]; 1.99% in assay [3]; 4.92% in assay [4]; 4.62% in assay [5]; 5.97% in [6]. Further, the inhibition came out at 5.06% in assay [7]; 6.2% in assay [8]; 1.21% in [9]; 2.15% in assay [10]; 0.82% in assay [11]; 2.55% in [12]. Moreover, the inhibition was determined as 16% in assay [13]; 0.75% in assay [14]; 3.12% in assay [15]; 8.61% in assay [16]; 37.8% in assay [17]; 1.31% in assay [18]. Moreover, the figures for the inhibition in assay [19] and in assay [20] were 3.71% and -2.68%, respectively.
For `COc1cccc(-n2ncc3c(N/N=C/c4ccc(F)cc4)ncnc32)c1`, the inhibition in assay [1] was -0.63%; in assay [2] it was 1.53%; in assay [3] it was -0.45%; in [4], 0.66%; in assay [5], 4.05%; in assay [6], 4.15%. Also, the inhibition in assay [7] worked out at 2.78%; in assay [8] it was 4.13%; in [9], 1.73%; in assay [10], 3.51%; in [11] it was 0.01%; in [12] it was 1.66%. Moreover, the inhibition in assay [13] turned out to be 3.69%; in [14], 0.47%; in [15] it was 1.43%; in assay [16], 1.01%; in [17], 0.97%; in assay [18], 3.28%. The inhibition in assay [19] turned out to be 2.58%; in [20], 0.86%.
Turning to `Clc1ccc(-c2nn3ncccc3c2-c2ccnc(Nc3ccccc3)n2)cc1`, the inhibition in assay [1] is -0.06%; in [2] it was 0.52%; in assay [3] it was 0.76%; in assay [4] it was 1.28%; in assay [5] it was 0.64%; in assay [6], 2.07%. In addition, the inhibition in assay [7] is 1%; in assay [8] it was 2.91%; in [9], 0.57%; in [10], -0.24%; in [11], 0.53%; in assay [12] it was 1.67%. The inhibition in [13] is 2.52%; in assay [14], 1.23%; in assay [15] it was -0.09%; in assay [16] it was 0.65%; in assay [17] it was 1.93%; in assay [18] it was -0.59%. Also, the inhibition in assay [19] is -0.77%; in [20] it was -1.17%.
